In ChEMBL document CHEMBL4513149, “CO-ADD screening of MMV (CH) - MMV compounds” (2021) one finds Inhibition data, which are given here for 36 compounds.

Results with a measured potency or affinity are listed apart.

The assay relates to Cryptococcus neoformans. As to conditions: Concentration 20 uM; ASSAY_TEST Inhibition of Fungal Growth; detection method Resazurin; Absorption (OD600-OD570); plate type 384well; NBS; CORNING #3640. A general note: Resazurin is reduced to fluorescent resorufin, in cell work by metabolically active cells.
Consider `CCc1ccc([C@@H]2C[C@H](C(F)(F)F)n3ncc(C(=O)NCc4ccc(OC)cc4)c3N2)cc1`, for which the Inhibition (in general, the drop in the measured response relative to a control, in per cent) is -1.28%. `COc1cc(NC(=O)Cc2nn(C)c(=O)c3ccccc23)ccc1Cl`: the Inhibition was -0.85%. With `COc1ccc(Oc2ccc([C@@H](C)N(C)c3ncc4c(N)nc(N)nc4n3)cc2)cc1` the figure was -6.67%; with `CCOc1ccc(-c2nc(NC(=O)CS(=O)(=O)c3ccccc3)sc2C)cc1`, -9.26%. With `CC(C)(C(=O)Nc1ccc(F)cc1)n1cc(-c2ccccc2F)cn1`, the Inhibition is -7.47%. In the case of `CCC(Sc1nc2ccccc2o1)C(=O)Nc1nnc(C)s1` (stereo unspecified) it was -9.17%; in that of `CCC(C)NC(=O)c1ccc(NC(=O)C2(c3ccccc3)CCCC2)cc1` (stereo unspecified), 9.11%; in that of `CCCNC(=O)N1CCC2(CC1)CC(=O)c1cc(C)ccc1O2`, -8.06%. Turning to `CCc1ccc(S(=O)(=O)Nc2cc(CN3CCN(CCC(C)C)CC3)ccc2C)cc1`, the Inhibition was -6.26%. Turning to `Cc1cccc(NC(=O)c2cc(S(=O)(=O)N(C)c3ccc(F)cc3)ccc2Cl)n1`, the Inhibition was -4.89%.

For the compound `Cc1nn(C(=O)Nc2cccc(C(F)(F)F)c2)c(C)c1Sc1ncccn1`, the Inhibition is -2.75%. In the case of `COc1ccc(C2=NN(C3CCCCCC3)C(=O)[C@@H]3CC=CC[C@H]23)cc1OCCCCOc1ccc(-c2nnn[nH]2)cc1` it was -7.83%. With `CCCCN(CCCC)c1c(C#N)cc(S(=O)(=O)Nc2ccccc2)cc1C#N` the figure was -9.03%. On to `O=C(NCCc1c[nH]c2ccccc12)c1cc2ccccc2oc1=O`, for which the Inhibition is -9.92%. In the case of `CC(=O)Nc1ccc(NC(=O)c2cc(-c3cc(Cl)ccc3O)n[nH]2)cc1` it was 0.66%; in that of `C[C@H](C(N)=O)N1CCCC[C@H]1c1ccc(OCc2cccc(F)c2)cc1`, -9.53%.

`Cc1ccc(NC(=O)c2nc[nH]c2C(=O)Nc2nc3ccccc3[nH]2)c(C)c1`: the Inhibition is -8.94%. With `Cl.Cl.Cl.NS(=O)(=O)c1cncc(-c2ccc3nccc(-c4cn[nH]c4)c3n2)c1`, the Inhibition is listed as -2.89%. For the compound `O=C(Nc1nc(-c2ccccn2)cs1)c1cncn1-c1ccccc1`, the Inhibition was -8.18%. With `COc1ccc2nc(C)cc(OCC(=O)Nc3ccccc3OC)c2c1` the figure was -5.56%; with `COC(=O)c1ccc(F)cc1NS(=O)(=O)c1cccc(-c2cnn(Cc3ccccc3)c2)c1`, 12.85%; with `O=C1COCc2ccc(Br)cc2N1Cc1ccc(C(F)(F)F)cc1`, -5.61%. In the case of `CN1CCN(S(=O)(=O)c2ccc(-c3ccc4c(Nc5ncc(Cl)cn5)ccnc4c3)cc2)CC1` it was -3.42%. In the case of `Cl.O=C(Nc1ccc(N2CCNCC2)nc1)c1oc(-c2ccccc2)nc1C(F)(F)F` it was -3.82%; in that of `Cc1ccc(-c2cc(C(=O)Nc3cccnc3)c3cc(Br)ccc3n2)cc1`, -8.45%; in that of `Cc1ccc(NC(=O)c2cc(S(=O)(=O)NC(C)(C)C)ccc2C)nc1`, -5.42%. `O=C(C1CCN(c2nnnn2-c2ccccc2)CC1)N1CCc2ccccc2C1`: the Inhibition was -8.99%. In the case of `O=C(NCc1ccco1)N1CCN(Cc2ccc(Cl)s2)CC1` it was -2.89%; in that of `O=C(Cn1ccnc1[N+](=O)[O-])NCc1ccccc1` [BENZNIDAZOLE], -2.09%. For `Cc1ccc2[nH]c3c(NCCN(C)C)ncnc3c2c1`, the Inhibition is -5.96%. In the case of `COc1ccccc1CNC(=O)c1cc(C2CC2)nc2c1cnn2C(C)C` it was -9.25%; in that of `Cc1cc(Nc2ccc(C(F)(F)F)cc2)n2ccnc2n1`, 2.17%; in that of `CCNC(=O)C(C)Nc1nc(-c2cccnc2)nc2sc(C)c(C)c12` (stereo unspecified), -4.41%. In the case of `CC1CCCN(C(=O)C(C)Nc2cc(Cl)ccc2N2CCOCC2)C1` (stereo unspecified) it was -4.76%; in that of `COc1ccccc1C(C)NCC(=O)Nc1cc(C(F)(F)F)ccc1Cl` (stereo unspecified), -4.09%; in that of `FC(F)(F)c1cccc(-c2nc3c(NCc4ccncc4)nccc3[nH]2)c1`, 5.66%.
